Screening results (PubChem)
VDR inh – inhibitors of human vitamin D receptor; P11473; VDR-SRC2-3 peptide fluorescence polarization, 2 h; Potency, µM, for inactives: max response, negative = inhibition, hits mostly inhibitors; 0.93% of 400,000 active
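VDR–SRC2-3 interaction, FP format. Cmpds 23 nl via pintool, brief spin, 2 h ambient incubation.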
ALOX12 inh – ALOX12 (human) lipoxygenase inhibition; 1.1% of 580,000 active; AID 1671190; Potency, µM (top dose mostly 108 µM), for inactives: top-dose activity change, negative = inhibition, most hits filed as inhibitors; purified 12hLO, xylenol orange hydroperoxide absorbance
Target sequence (P18054 whole entry, looked up): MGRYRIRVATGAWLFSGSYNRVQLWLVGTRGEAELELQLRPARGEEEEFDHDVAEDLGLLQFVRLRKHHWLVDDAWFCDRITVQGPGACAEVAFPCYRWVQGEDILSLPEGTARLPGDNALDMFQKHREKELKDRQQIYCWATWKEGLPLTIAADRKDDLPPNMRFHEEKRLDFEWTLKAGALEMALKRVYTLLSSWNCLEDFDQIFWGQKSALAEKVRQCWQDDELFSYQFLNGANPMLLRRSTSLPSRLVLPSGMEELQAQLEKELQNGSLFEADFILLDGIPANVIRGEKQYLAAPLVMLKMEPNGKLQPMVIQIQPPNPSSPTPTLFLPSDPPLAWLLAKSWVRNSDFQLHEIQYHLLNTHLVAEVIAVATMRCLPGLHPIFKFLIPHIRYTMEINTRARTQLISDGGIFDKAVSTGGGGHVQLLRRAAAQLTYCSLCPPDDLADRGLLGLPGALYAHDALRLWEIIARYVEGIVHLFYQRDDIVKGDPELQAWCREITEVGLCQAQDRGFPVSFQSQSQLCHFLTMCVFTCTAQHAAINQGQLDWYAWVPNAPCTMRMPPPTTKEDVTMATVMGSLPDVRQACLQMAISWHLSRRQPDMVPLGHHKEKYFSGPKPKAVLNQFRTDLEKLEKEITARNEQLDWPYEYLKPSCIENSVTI
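Purified human 12hLO at 150 nM in 25 mM Hepes, 0.01% Triton X-100, pH 7.0, preincubated 15 min at room temperature with compound. Reaction started with 40 uM arachidonic acid, 30 min at room temperature. Hydroperoxide measured by Fe-xylenol orange, 573/405 nm absorbance ratio.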
Sfp inh – blocks B. subtilis Sfp PPTase activity; Biochemical Sfp PPTase activity, qHTS; Potency, µM, for the others: largest response in the series, negative = inhibition, usual class: inhibitors; 3.5% of 310,000 active; Q9F4F7; AID 1490;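 note: the enzyme is Sfp with the accession as filed and its product quenches rhodamine fluorescence; 0% = enzyme reaction without inhibitor and -100% = no enzyme wells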
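Compounds were incubated with enzyme (final 15 nM) for 15 min at room temperature before substrate addition started the reaction. Fluorescence at 525 nm excitation, 598 nm emission was recorded immediately and after 30 minutes.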
PLK1 PBD block – inhibitors of human PLK1 polo-box domain binding | AID 720504 | Plk1 PBD binding of FITC phosphopeptide, fluorescence polarization | 2.8% of 360,000 active | Potency, µM, for inactives: max response, negative = inhibition, hits mostly inhibitors; note: series mostly up to about 57 µM; nearly all actives have a fitted effect of over 65% in size
TbPYK confirm – Trypanosoma brucei pyruvate kinase inhibition, cherry-pick confirmation. AID 720569. recombinant TbPYK, Kinase-Glo ATP luminescence. 67% of 890 active. shares compounds with PLK1 PBD block. Potency, µM (series often up to 76.9 µM), for the others: top-dose activity change, negative = inhibition, actives largely listed as inhibitors; note: nearly all actives have a fitted effect of over 70% in size
TbPYK ADP-Glo – inhibits T. brucei pyruvate kinase in orthogonal ADP-Glo assay. AID 720584. Potency, µM (highest dose often 76.9 µM), for the others: top-dose activity change, negative = inhibition, usual class: inhibitors. shares compounds with PLK1 PBD block. 62% of 890 active. recombinant TbPYK, ADP-Glo luminescence, 60 min; note: nearly all actives have a fitted effect of over 75% in size
An asterisk follows results filed as active. Sampled rows, rich in hits. Any-hit rate of the full collection: about 4.2%. Calls come from the whole dose curve; as a rule, active = well fitted curve in the direction sought with a large enough effect; inconclusive = small, poorly fitted or top-dose-only effect, or another doubt; inactive = no such curve, though single readings can be large; an effect the other way counts as inactive or inconclusive. Unless noted, % is set by controls: 0 for no effect and ±100 for the full control effect; potency is the fitted concentration of half-maximal effect.

Screening Clc1ccc2nc(-c3ccco3)c(Cc3ccccc3)n2c1 returned ALOX12 inh 17.8µM*, PLK1 PBD block inconclusive, TbPYK confirm inconclusive and TbPYK ADP-Glo 35.5µM*.
CC(OC(=O)CNC(=O)c1ccc2c(c1)OCO2)C(=O)NCCC1=CCCCC1 (stereo not given) was read as VDR inh 11.5%, ALOX12 inh 0.0%, Sfp inh 3.5% and PLK1 PBD block -8.5%.
`O=C(/C=C/c1cccnc1)c1ccc(O)cc1` gave VDR inh -11.1%, ALOX12 inh 6.5%, Sfp inh 18.4% and PLK1 PBD block -10.1%.
NS(=O)(=O)c1ccc(N=Nc2c[nH]c(=O)c(O)c2)cc1 was read as VDR inh inconclusive, ALOX12 inh 0.0%, Sfp inh 44.7µM*, PLK1 PBD block inconclusive, TbPYK confirm inconclusive and TbPYK ADP-Glo -11.6%.
`O=C1C=CC(=O)N1c1ccc2ccccc2c1` gave VDR inh 79.4µM*, ALOX12 inh 39.8µM*, PLK1 PBD block 8.44µM*, TbPYK confirm 25.1µM* and TbPYK ADP-Glo inconclusive.
Screening Oc1ccc(/C=N/Nc2nccnc2Cl)c(O)c1 returned VDR inh -14.9%, ALOX12 inh -14.7%, Sfp inh 13.8%, PLK1 PBD block 0.6%, TbPYK confirm inconclusive and TbPYK ADP-Glo 2.6%.
COCCNC(=O)c1ccc(OC2CCN(S(C)(=O)=O)CC2)c(Cl)c1 was read as ALOX12 inh 41.0%.
For Cn1c(=O)n(Cc2ccccc2F)c2ccccc21 the results were VDR inh 24.1%, ALOX12 inh -7.4%, Sfp inh 5.0% and PLK1 PBD block -7.0%.
CN(CC(=O)Nc1ccccc1Cl)C(=O)CSC(=S)N1CCCC1 was read as VDR inh -12.5%, ALOX12 inh 1.6% and PLK1 PBD block inconclusive.
Screening Cc1ccc(NC(=O)c2ccc(Cl)c(N3C(=O)C=CC3=O)c2)cc1 returned VDR inh 17.8µM*, ALOX12 inh inconclusive, Sfp inh 2.82µM*, PLK1 PBD block 3.36µM*, TbPYK confirm 5.62µM* and TbPYK ADP-Glo 12.6µM*.
For COc1ccc2c(c1)c1nnc(SC)nc1n2Cc1ccccc1 the results were VDR inh 3.8%.
`COC(=O)c1ccc2nc(-c3ccc(Cl)cc3)c(Cc3ccc(OC)cc3C)n2c1` gave ALOX12 inh inconclusive and PLK1 PBD block -1.2%.
Screening O=C(Nc1ccccc1)c1ccc2nc(-c3ccco3)c(-c3ccco3)nc2c1 returned VDR inh inconclusive, ALOX12 inh inconclusive, Sfp inh 20µM*, PLK1 PBD block 26.7µM*, TbPYK confirm inconclusive and TbPYK ADP-Glo inconclusive.
For CCOc1ccc(C2CC(=O)N(c3cccc(F)c3)C3=C2C(=O)OC3)cc1 (stereo not given) the results were VDR inh -5.7% and ALOX12 inh -28.1%.
`CC1(C)OC(=O)C(=Cc2ccc(-c3ccc(Cl)c(C(=O)O)c3)o2)C(=O)O1` gave VDR inh inconclusive, ALOX12 inh -23.5%, Sfp inh 79.4µM*, PLK1 PBD block 1.68µM*, TbPYK confirm 7.08µM* and TbPYK ADP-Glo 17.8µM*.
For O=C(C=Cc1ccco1)c1ccc([N+](=O)[O-])cc1 the results were VDR inh inconclusive, ALOX12 inh inconclusive and PLK1 PBD block -12.7%.
CC1=C/C(=C(/c2cc(C)c(O)c(Br)c2)c2ccccc2S(=O)(=O)O)C=C(Br)C1=O was read as VDR inh 101.6%, ALOX12 inh inconclusive, Sfp inh -21.1%, PLK1 PBD block inconclusive, TbPYK confirm 22.4µM* and TbPYK ADP-Glo 10.3%.
`CCCOc1c(OC)cc(Cl)cc1C1NC(=O)NC(C)=C1C(=O)NCc1ccccc1` (stereo not given) gave VDR inh -2.0%, ALOX12 inh 1.2%, Sfp inh 5.7% and PLK1 PBD block -2.5%.
Screening O=C1Nc2ccccc2C(=O)C1(Cl)Cc1ccccc1 (stereo not given) returned VDR inh 28.2µM*, ALOX12 inh inconclusive, Sfp inh 17.8µM*, PLK1 PBD block 1.19µM*, TbPYK confirm 3.16µM* and TbPYK ADP-Glo 12.6µM*.
Fc1cccc(Cc2c(-c3ccco3)nc3ccc(Cl)cn23)c1 was read as PLK1 PBD block 23.8µM*, TbPYK confirm -28.5% and TbPYK ADP-Glo inconclusive.
`Fc1cccc(Cc2c(-c3ccco3)nc3ccc(Br)cn23)c1` gave ALOX12 inh -113.8%, PLK1 PBD block 23.8µM*, TbPYK confirm inconclusive and TbPYK ADP-Glo inconclusive.
For CC(C)[C@H](NC(=O)N1c2ccccc2NC(=O)[C@@H]1C(C)C)C(=O)N[C@@H](Cc1ccccc1)C(=O)O the results were VDR inh 4.2%, ALOX12 inh inconclusive, Sfp inh 9.4% and PLK1 PBD block -0.7%.
For O=c1[nH][nH]c2c1[C@H](c1ccc(F)cc1)O[C@H](C1CCCCC1)C2 the results were ALOX12 inh inconclusive and PLK1 PBD block -29.5%.
For N#Cc1c(NC(=O)CCC(=O)O)sc2c1CCCCC2 the results were VDR inh 0.2%, ALOX12 inh inconclusive, Sfp inh 20µM*, PLK1 PBD block 26.7µM*, TbPYK confirm inconclusive and TbPYK ADP-Glo inconclusive.
For F[Si-2](F)(F)(F)(F)F the results were VDR inh -9.4% and Sfp inh -2.8%.
For COc1ccc(OC)c(C2NC(=O)c3sc(=S)n(-c4ccccc4)c3N2)c1 (stereo not given) the results were VDR inh 89.1µM*, ALOX12 inh inconclusive, Sfp inh inconclusive, PLK1 PBD block inconclusive, TbPYK confirm 2µM* and TbPYK ADP-Glo 2.51µM*.
`COc1cccc(-c2cnc(C(O)c3cccc(OC)c3)[nH]2)c1` (stereo not given) gave ALOX12 inh -16.0% and PLK1 PBD block -0.7%.
`COC(=O)COc1ccc(C2Nc3c(Cl)ccc(C(=O)O)c3C3C=CCC32)cc1` (stereo not given) gave VDR inh inconclusive, ALOX12 inh inconclusive, Sfp inh 10µM*, PLK1 PBD block 21.2µM*, TbPYK confirm inconclusive and TbPYK ADP-Glo inconclusive.
`COC(=O)c1onc(-c2c(C)cc(C)cc2C)c1C(=O)OC` gave VDR inh 12.8%, ALOX12 inh -1.9%, Sfp inh 23.8% and PLK1 PBD block -4.4%.
`CC1(C)CC(NC(=O)CCc2ccccc2)CC(C)(CNC(=O)CCc2ccccc2)C1` (stereo not given) gave ALOX12 inh 22.6%.
